From PubChem
Hits are enriched below; roughly 14% of the tested compounds scored in any of these assays.
AID923: qHTS Assay for Allosteric/Competitive Inhibitors of Caspase-1: Spectroscopic Profiling in AFC Spectral Region | AID 923, 2007 | hit rate 1.1% among 75,000 | Potency, µM (titrated, usually from 57.5 µM), for inactives: top-dose fluorescence increase, usual class: activators | compound fluorescence, AFC spectral region (405/520 nm); further: potency means the concentration at half of the fitted maximal effect; 0% is about no effect
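Baseline compound fluorescence (AFC region, 405 nm ex/520 nm em) taken from the intercept of kinetic reads with 50 nM caspase-1 and 5 uM Ac-WEHD-AFC; normalized to an on-plate AFC standard curve; compounds titrated up to 57 uM.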
CRE-bla Fsk: Cell signaling CRE-BLA (Fsk stim); AID 662, 2007; CHO CRE-bla reporter (cAMP response element driving beta-lactamase), forskolin EC10, beta-lactamase ratio; Potency, µM (doses to about 38.2 µM), for inactives: top-dose activity change, negative = inhibition, actives largely listed as activators; hit rate 2.5% among 71,000; active means well fitted activation curve with a large enough effect in the signal ratio, with a control signal flat, not every such curve was filed as active; inconclusive means small, poorly fitted or top-dose-only effect, or effect the other way, or a change in a side signal; the % refers to the signal ratio; further: potency means the concentration at half of the fitted maximal effect; % of control where 0% means no effect
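CHO CRE-bla cells, overnight plating in Opti-MEM with 0.5% dialyzed FBS; cpd titration + EC10 NKH 477, 3 h 37 °C; CCF4 2 h RT; ex 405/em 460 vs 530 ratio → %Activity, AC50.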
4MU fluor: qHTS Assay for Spectroscopic Profiling in 4-MU Spectral Region. hit rate 11% among 59,000. compound autofluorescence, 340/450 nm, 4-MU equivalents; active compounds read high. max dye-equivalent concentration, M; in the data active means max dye-equivalent concentration above about 10 nM; inconclusive means mostly about 1.1 nM to 9.6 nM
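Compounds in 100 mM Tris, pH 8.0, incubated 15 min at room temperature, then fluorescence read at 340 nm excitation/450 nm emission. Signal converted to 4-MU dye-equivalent concentration using an on-plate six-point 4-MU standard curve.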
HADH2 inh: qHTS Assay for Inhibitors of HADH2 (Hydroxyacyl-Coenzyme A Dehydrogenase, Type II) | 3-hydroxyacyl-CoA dehydrogenase type-2 (Homo sapiens), Q99714 | recombinant HADH2, NADH fluorescence, beta-hydroxybutyryl-CoA | Potency, µM (doses to about 57.1 µM), without a hit: at the highest dose activity change, negative = inhibition, actives largely listed as inhibitors | hit rate 3.4% among 73,000; further: potency means the concentration at half of the fitted maximal effect; on the % scale 0 is the no-effect control and ±100 the full control effect; nearly all actives have a fitted effect of over 60% in size
Target sequence (Q99714 whole entry, looked up, one chain of several): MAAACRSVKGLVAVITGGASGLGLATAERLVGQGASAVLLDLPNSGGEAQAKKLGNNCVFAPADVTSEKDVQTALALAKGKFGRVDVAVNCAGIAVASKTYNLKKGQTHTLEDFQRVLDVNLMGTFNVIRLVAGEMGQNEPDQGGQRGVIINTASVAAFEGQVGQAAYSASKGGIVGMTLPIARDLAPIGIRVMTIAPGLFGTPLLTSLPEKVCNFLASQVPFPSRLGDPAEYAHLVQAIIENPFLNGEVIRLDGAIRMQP
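Activity measured as NADH fluorescence gain (360/450 nm), taken as the change between first and last reads of a 4-min kinetic run. Conditions: pH 9.0 Tris buffer, 20 nM E. coli-expressed His-tagged enzyme, 1 mM NAD+, 90 uM beta-hydroxybutyryl-CoA; 15-min compound preincubation.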
A350 autofl: qHTS Assay for Spectroscopic Profiling in A350 Spectral Region | max dye-equivalent concentration, M | hit rate 11% among 59,000 | Compound autofluorescence, 340/450 nm, Alexa 350 dye-equivalents; active compounds read high | AID 590, 2007; in the data active means max dye-equivalent concentration above about 10 nM; inconclusive means mostly about 1.1 nM to 9.6 nM
HSD17B inhib: qHTS Assay for Inhibitors of HSD17B4, hydroxysteroid (17-beta) dehydrogenase 4; Potency, µM (titrated, usually from 57.1 µM), without a hit: top-dose activity change, negative = inhibition, hits mostly inhibitors; hit rate 7.6% among 75,000; recombinant HSD17B10, NADH fluorescence kinetic; AID 893, 2007;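 further: the protocol describes HADH2 (HSD17B10) and not the HSD17B4 of the title; potency means the concentration at half of the fitted maximal effect; on the % scale 0 is the no-effect control and ±100 the full control effect; nearly all actives have a fitted effect of over 70% in size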
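20 nM HADH2, pH 9.0 Tris/Tween; cpd preinc 15 min RT; start w/ 1 mM NAD+ + 90 uM b-hydroxybutyryl-CoA; kinetic fluor ex360/em450 q30s x 4 min; delta last-first.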
* marks the source's active call; other numbers are inactive results; [ ] = remark or other dose. Unless noted, the call rests on the fitted dose curve; in most records, active means well fitted curve in the direction sought with a large enough effect; inconclusive means small, poorly fitted or top-dose-only effect, or another doubt; inactive means no such curve, though single readings can be large; an effect the other way counts as inactive or inconclusive.

Screening CCc1cc(=O)oc2cc(OCC(=O)O)c(Cl)cc12 returned AID923 0.8%, CRE-bla Fsk -4.3%, 4MU fluor inconclusive, HADH2 inh -28.5%, A350 autofl 1.09e-08M* and HSD17B inhib 25.1µM*.
Screening CCc1cc(C(=O)Cc2cnn(-c3ccccc3)c2)c(O)cc1O returned AID923 4.2%, CRE-bla Fsk -6.1%, HADH2 inh inconclusive and HSD17B inhib 31.6µM*.
CC(C)OC(=O)c1cn(-c2ccccc2)nc1-c1ccco1 was read as AID923 -0.6%, CRE-bla Fsk 10.7%, 4MU fluor inactive, HADH2 inh inconclusive, A350 autofl inactive and HSD17B inhib 31.6µM*.
Screening c1cncc(-c2nc(-n3ccnc3)c3ccccc3n2)c1 returned AID923 2.3%, CRE-bla Fsk inconclusive, 4MU fluor inactive, HADH2 inh -3.9%, A350 autofl inactive and HSD17B inhib 0.6%.
`COc1ccc2[nH]c(=O)c(CN(C(=O)c3ccncc3)C(C)C)cc2c1` gave AID923 1.0%, CRE-bla Fsk inconclusive, 4MU fluor 1.3e-07M*, HADH2 inh -0.5%, A350 autofl 1.69e-07M* and HSD17B inhib 20µM*.
Screening Cc1cc(C(=O)OCc2nnc(-c3ccccc3)o2)c(C)n1-c1ccccc1 returned AID923 2.7%, CRE-bla Fsk 28.6%, 4MU fluor inactive, HADH2 inh -3.1%, A350 autofl inactive and HSD17B inhib -0.4%.
Screening O=C(COc1ccccc1)Nc1ccc(-c2nnc(-c3ccco3)o2)cc1 returned 4MU fluor inactive and A350 autofl inactive.
For O=C1CC(c2cccc(Cl)c2)Cc2nc(N3CCN(c4ccccc4)CC3)ncc21 (configuration not stated) the results were AID923 0.6%, CRE-bla Fsk 6.1%, 4MU fluor 4.5e-08M*, HADH2 inh inconclusive, A350 autofl inconclusive and HSD17B inhib 1.1%.
For CSc1nc2sc3c(c2c2nnnn12)CC(C)(C)OC3 the results were 4MU fluor inactive and A350 autofl inactive.
For O=C1CC(Sc2nnc(-c3ccccc3O)o2)C(=O)N1c1ccccc1 (configuration not stated) the results were AID923 2.1%, CRE-bla Fsk inconclusive, 4MU fluor inactive, HADH2 inh -20.1%, A350 autofl inactive and HSD17B inhib 39.8µM*.
Screening CCc1cc2c(=O)c(-c3nc4ccccc4n3C)c(C)oc2c(CN2CCN(CCO)CC2)c1O returned AID923 -1.1%, HADH2 inh inconclusive and HSD17B inhib inconclusive.
COc1ccc(C2(C(=O)NCCCN3CCOCC3)CCOCC2)cc1 was read as AID923 -0.1%, CRE-bla Fsk -1.2%, 4MU fluor inactive, HADH2 inh -2.1%, A350 autofl inactive and HSD17B inhib 10.7%.
Screening NCCC(=O)O returned AID923 0.2%, CRE-bla Fsk -11.4%, HADH2 inh 0.7% and HSD17B inhib -4.9%.
`CCOC(=O)c1[nH]c2ccc(OC)cc2c1NC(=O)CN1CCN(c2ccccn2)CC1` gave 4MU fluor 3.5e-08M* and A350 autofl 4.21e-08M*.
COc1ccc(CN(Cc2cc3cc(C)ccc3[nH]c2=O)C(=O)N(C)C)cc1 was read as AID923 0.3%, CRE-bla Fsk 7.1%, 4MU fluor inconclusive, HADH2 inh 6.0%, A350 autofl inconclusive and HSD17B inhib inconclusive.
`COc1cc2c(=O)nc3n(c2cc1OC)C(c1ccccc1)N=C(N)N3` (configuration not stated) gave AID923 -1.6%, CRE-bla Fsk 22.5%, 4MU fluor 1.16e-08M*, HADH2 inh inconclusive, A350 autofl 1.39e-08M* and HSD17B inhib 25.1µM*.
For OCC(O)C(O)C(O)CO (configuration not stated) the results were AID923 -0.5% and HSD17B inhib -8.8%.
`Oc1ccccc1` gave AID923 -3.1%, CRE-bla Fsk -12.1%, HADH2 inh 0.3% and HSD17B inhib 1.1%.
For Cc1nc2scc(-c3ccccc3)c2c(=O)n1N the results were AID923 0.3%, CRE-bla Fsk 5.4%, 4MU fluor 2.86e-08M*, HADH2 inh -4.0%, A350 autofl 2.74e-08M* and HSD17B inhib -0.7%.
For c1ccc2[nH]c(CN3CCN(c4ncnc5c4oc4ccccc45)CC3)nc2c1 the results were AID923 -0.4%, CRE-bla Fsk inconclusive, 4MU fluor inactive, HADH2 inh 7.0%, A350 autofl inactive and HSD17B inhib -7.1%.
Screening CCn1nnc(-c2ccccc2NC(=O)c2cc(OC)c(OC)c(OC)c2)n1 returned AID923 -0.9%, CRE-bla Fsk 2.51µM*, 4MU fluor inactive, HADH2 inh 22.7%, A350 autofl inactive and HSD17B inhib 7.1%.
`CCN(CC)CCCNC(=O)c1ccc(Cc2nc3ccccc3[nH]2)cc1` gave AID923 0.4%, HADH2 inh -12.3% and HSD17B inhib 5.0%.
`CCOc1ncccc1C(=O)NCC1COc2ccccc2O1` (configuration not stated) gave AID923 -2.6%, CRE-bla Fsk 3.98µM*, 4MU fluor inactive, HADH2 inh -0.1%, A350 autofl inactive and HSD17B inhib -1.1%.
